Laboratory results: PubChem BioAssay (EPA / NIEHS)
Calls of active or inactive are those of the source. The calls were made as follows: active = hit-call score of the fitted dose curve at least 0.9, where 1 is the maximum; inactive = score below 0.9.

Experiments:
[1] = target: Bile acid receptor (Homo sapiens) (UniProt Q96RI1); test: ATG_IR1_CIS: Attagene CIS-FACTORIAL HepG2 Assay for human Nuclear Receptor Subfamily 1 Group H Member 4 (NR1H4), IR1 submotif (AID 2282946); details: IR1 reporter transcription, actives raise or lower the signal
Bile acid receptor (Homo sapiens), sequence (Q96RI1 whole entry, looked up): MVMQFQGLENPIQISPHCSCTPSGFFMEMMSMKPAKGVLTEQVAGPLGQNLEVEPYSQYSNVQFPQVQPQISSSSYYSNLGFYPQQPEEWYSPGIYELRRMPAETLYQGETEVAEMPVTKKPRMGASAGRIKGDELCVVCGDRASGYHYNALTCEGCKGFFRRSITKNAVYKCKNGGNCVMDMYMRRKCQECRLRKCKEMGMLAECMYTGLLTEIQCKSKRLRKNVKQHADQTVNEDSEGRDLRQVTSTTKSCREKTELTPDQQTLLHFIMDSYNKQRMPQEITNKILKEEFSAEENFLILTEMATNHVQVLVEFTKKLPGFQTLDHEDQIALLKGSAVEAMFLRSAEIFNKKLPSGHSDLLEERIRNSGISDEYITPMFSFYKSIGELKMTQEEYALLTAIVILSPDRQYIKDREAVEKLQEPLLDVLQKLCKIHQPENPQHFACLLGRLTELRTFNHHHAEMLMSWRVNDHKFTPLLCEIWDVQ
Procedure, shortened: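 HepG2 cells transiently transfected with multiplexed cis-element reporter units read endogenous transcription factor activity. After 24 h compound exposure, reporter mRNA was quantified by RT-PCR, fluorescent labelling, HpaI digestion and capillary electrophoresis; bidirectional fitting versus DMSO baseline.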

[2] = ATG_GRE_CIS: Attagene CIS-FACTORIAL HepG2 Assay for human Glucocorticoid Response Elements (GRE) (AID 2282947); details: HepG2 GRE cis-reporter, Attagene multiplex mRNA; actives raise or lower the signal
Procedure, shortened: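 Multiplexed cis-reporter mRNA induction, HepG2, 24 h post-dose. RT-PCR, FAM-labelled, HpaI-digested amplicons by CE. Bidirectional fit vs DMSO.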

[3] = ATG_ISRE_CIS: Attagene CIS-FACTORIAL HepG2 Assay for human Interferon Regulatory Factor 1 (IRF1) binding to an Interferon-Stimulated Response Element (ISRE) (AID 2282948); details: HepG2 ISRE cis-reporter (Attagene), mRNA transcription readout; actives raise or lower the signal
Procedure, shortened: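 Read-out: fluorescent RT-PCR products resolved by capillary electrophoresis, reporting endogenous transcription factor activity via ISRE-driven reporter mRNA in transfected HepG2 cells dosed for 24 h; gain or loss fitted relative to DMSO.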

[4] = ATG_M_32_CIS: Attagene CIS-FACTORIAL HepG2 Assay for M32 Transcription Factor (Internal Marker) (AID 2282949); details: HepG2 Attagene cis-factorial M32 reporter, mRNA; actives raise or lower the signal;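 also: background control marker of the multiplexed CIS panel rather than a real target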
Procedure, shortened: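 Using DMSO as baseline, bidirectional curve fits were applied to reporter mRNA signals. These came from transiently transfected HepG2 cells exposed for 24 h, with RNA analysed by RT-PCR, FAM primer extension, HpaI digestion and CE.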

[5] = ATG_M_06_CIS: Attagene CIS-FACTORIAL HepG2 Assay for M06 Transcription Factor (Internal Marker) (AID 2282950); details: HepG2 Attagene CIS-FACTORIAL M06 internal marker reporter; actives raise or lower the signal
Procedure, shortened: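 One of many multiplexed endpoints: HepG2 reporter mRNA after 24 h dosing, detected by RT-PCR and capillary electrophoresis fluorescence; gain or loss of signal analysed against DMSO.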

[6] = target: Hypoxia-inducible factor 1-alpha (Homo sapiens) (UniProt Q16665); test: ATG_HIF1a_CIS: Attagene CIS-FACTORIAL HepG2 Assay for human Hypoxia Inducible Factor 1 (HIF1A) (AID 2282951); details: HepG2 Attagene cis-factorial HIF1a reporter transcription; actives raise or lower the signal
Hypoxia-inducible factor 1-alpha (Homo sapiens), sequence (Q16665 whole entry, looked up): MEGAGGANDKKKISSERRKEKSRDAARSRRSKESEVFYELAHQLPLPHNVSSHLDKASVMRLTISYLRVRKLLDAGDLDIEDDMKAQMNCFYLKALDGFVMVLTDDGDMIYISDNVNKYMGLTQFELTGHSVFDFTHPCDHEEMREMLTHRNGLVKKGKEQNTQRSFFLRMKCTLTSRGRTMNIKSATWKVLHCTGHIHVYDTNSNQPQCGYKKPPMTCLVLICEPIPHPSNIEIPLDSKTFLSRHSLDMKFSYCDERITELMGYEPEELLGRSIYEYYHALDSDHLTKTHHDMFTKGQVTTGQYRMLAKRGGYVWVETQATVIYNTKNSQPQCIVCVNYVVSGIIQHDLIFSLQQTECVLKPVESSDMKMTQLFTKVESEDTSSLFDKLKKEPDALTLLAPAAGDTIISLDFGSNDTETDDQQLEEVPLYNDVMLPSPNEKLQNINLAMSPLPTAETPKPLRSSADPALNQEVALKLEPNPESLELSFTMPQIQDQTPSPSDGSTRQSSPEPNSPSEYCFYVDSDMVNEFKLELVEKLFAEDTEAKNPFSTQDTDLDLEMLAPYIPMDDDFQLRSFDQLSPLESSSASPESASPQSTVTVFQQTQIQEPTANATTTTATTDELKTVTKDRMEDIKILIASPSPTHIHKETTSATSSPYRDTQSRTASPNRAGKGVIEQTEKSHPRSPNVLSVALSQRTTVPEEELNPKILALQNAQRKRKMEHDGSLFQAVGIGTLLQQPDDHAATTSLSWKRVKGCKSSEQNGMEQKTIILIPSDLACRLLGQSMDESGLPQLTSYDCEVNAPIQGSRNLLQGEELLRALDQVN
Procedure, shortened: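 Dosed 24 h, transfected HepG2 cells yielded total RNA whose reporter transcripts were RT-PCR-amplified and sized by capillary electrophoresis using fluorescent labelling; DMSO defined baseline, with gain and loss of signal both fitted.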

[7] = target: Hepatocyte nuclear factor 6 (Homo sapiens) (UniProt Q9UBC0); test: ATG_HNF6_CIS: Attagene CIS-FACTORIAL HepG2 Assay for human Hepatocyte Nuclear Factor 6 (HNF6) (AID 2282952); details: HepG2 Attagene cis-factorial HNF6 reporter transcription; actives raise or lower the signal
Hepatocyte nuclear factor 6 (Homo sapiens), sequence (Q9UBC0 whole entry, looked up, the tested form may be a part): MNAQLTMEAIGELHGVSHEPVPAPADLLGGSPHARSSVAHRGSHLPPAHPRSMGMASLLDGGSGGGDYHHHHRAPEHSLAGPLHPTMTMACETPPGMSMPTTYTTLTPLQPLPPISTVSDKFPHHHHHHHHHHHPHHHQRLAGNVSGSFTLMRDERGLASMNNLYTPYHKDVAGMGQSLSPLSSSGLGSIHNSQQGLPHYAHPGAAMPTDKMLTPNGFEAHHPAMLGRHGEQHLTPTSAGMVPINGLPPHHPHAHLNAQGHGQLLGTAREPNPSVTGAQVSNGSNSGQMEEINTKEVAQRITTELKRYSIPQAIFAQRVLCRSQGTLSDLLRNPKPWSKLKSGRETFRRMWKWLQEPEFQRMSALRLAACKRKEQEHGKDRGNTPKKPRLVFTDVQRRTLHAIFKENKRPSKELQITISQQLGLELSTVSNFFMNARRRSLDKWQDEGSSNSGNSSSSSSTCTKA
Procedure, shortened: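 Using cis-element reporters in HepG2 liver cells, the assay tracks endogenous factor-driven transcription 24 h post-dosing. Signal comes from 6-FAM-labelled, HpaI-digested RT-PCR fragments, with gain or loss scored against DMSO.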

[8] = target: Heat shock factor protein 1 (Homo sapiens) (UniProt Q00613); test: ATG_HSE_CIS: Attagene CIS-FACTORIAL HepG2 Assay for human Heat Shock Transcription Factor 1 (HSE) (AID 2282953); details: HepG2 HSE cis-reporter, Attagene RNA transcription; actives raise or lower the signal
Heat shock factor protein 1 (Homo sapiens), sequence (Q00613 whole entry, looked up): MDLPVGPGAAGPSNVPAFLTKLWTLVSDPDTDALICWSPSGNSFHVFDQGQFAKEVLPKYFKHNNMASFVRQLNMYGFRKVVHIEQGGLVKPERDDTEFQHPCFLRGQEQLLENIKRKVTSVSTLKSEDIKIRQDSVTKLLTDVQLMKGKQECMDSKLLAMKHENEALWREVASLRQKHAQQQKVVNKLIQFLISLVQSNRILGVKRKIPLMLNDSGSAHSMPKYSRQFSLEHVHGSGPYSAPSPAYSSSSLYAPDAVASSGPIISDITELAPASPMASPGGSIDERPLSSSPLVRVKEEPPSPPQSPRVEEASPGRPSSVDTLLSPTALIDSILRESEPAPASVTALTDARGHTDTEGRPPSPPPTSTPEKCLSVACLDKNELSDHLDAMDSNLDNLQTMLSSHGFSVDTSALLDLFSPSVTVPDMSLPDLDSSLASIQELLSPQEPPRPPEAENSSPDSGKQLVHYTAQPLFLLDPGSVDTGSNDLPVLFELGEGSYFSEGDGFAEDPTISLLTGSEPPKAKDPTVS
Procedure, shortened: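 Using HepG2 with transfected cis-driven reporter constructs, compound effects on endogenous factor activity are scored as reporter mRNA change at 24 h. Detection: RT-PCR, HpaI digestion, capillary electrophoresis; bidirectional fitting to DMSO.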

[9] = ATG_MRE_CIS: Attagene CIS-FACTORIAL HepG2 Assay for human Metal Responsive Element (MRE) (AID 2282954); details: HepG2 MRE cis-reporter transcription, Attagene multiplex; actives raise or lower the signal
Procedure, shortened: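 Multiplexed cis-reporter assay in human HepG2 liver cells, 24 h incubation with test chemical. Reporter transcripts measured by RT-PCR and capillary electrophoresis; values from bidirectional curve fitting versus DMSO.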

[10] = ATG_PBREM_CIS: Attagene CIS-FACTORIAL HepG2 Assay for human Phenobarbital-responsive Enhancer Module (PBREM) (AID 2282955); details: HepG2 PBREM cis-reporter, Attagene multiplexed transcription; actives raise or lower the signal
Procedure, shortened: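 Transfected liver-derived HepG2 cells exposed 24 h; PBREM reporter transcript quantified via RT-PCR and capillary electrophoresis, with activity in either direction referenced to DMSO.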

[11] = target: Paired box protein Pax-6 (Homo sapiens) (UniProt P26367); test: ATG_Pax6_CIS: Attagene CIS-FACTORIAL HepG2 Assay for human Paired Box 6 (PAX6) (AID 2282956); details: HepG2 CIS-FACTORIAL PAX6 reporter transcription, RNA readout; actives raise or lower the signal
Paired box protein Pax-6 (Homo sapiens), sequence (P26367 whole entry, looked up): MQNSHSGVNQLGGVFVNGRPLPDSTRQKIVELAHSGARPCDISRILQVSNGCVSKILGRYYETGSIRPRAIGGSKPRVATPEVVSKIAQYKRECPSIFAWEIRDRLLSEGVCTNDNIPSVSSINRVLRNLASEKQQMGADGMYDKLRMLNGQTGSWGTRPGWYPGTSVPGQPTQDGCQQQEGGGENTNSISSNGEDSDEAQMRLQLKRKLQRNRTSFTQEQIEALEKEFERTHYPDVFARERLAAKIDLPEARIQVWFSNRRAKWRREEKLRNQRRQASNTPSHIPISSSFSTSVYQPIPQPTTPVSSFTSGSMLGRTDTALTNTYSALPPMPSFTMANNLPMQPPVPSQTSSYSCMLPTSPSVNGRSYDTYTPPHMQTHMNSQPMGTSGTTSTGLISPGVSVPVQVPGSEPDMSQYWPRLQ
Procedure, shortened: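 Readout: reporter transcript fluorescence after RT-PCR and capillary electrophoresis. Cells: HepG2, transiently transfected with cis-regulated MRTUs. Exposure 24 h. Gain or loss of signal fitted bidirectionally relative to DMSO.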

[12] = ATG_PXRE_CIS: Attagene CIS-FACTORIAL HepG2 Assay for human Pregnane X Receptor Element (PXRE) (AID 2282957); details: HepG2 Attagene CIS-FACTORIAL PXRE reporter, mRNA; actives raise or lower the signal
Procedure, shortened: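 Using HepG2 transfected with multiple reporter transcription units, endogenous factor-driven transcription was scored as reporter mRNA after 24 h exposure.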

[13] = ATG_PPRE_CIS: Attagene CIS-FACTORIAL HepG2 Assay for human Peroxisome Proliferator-activated Response Element (PPRE) (AID 2282958); details: HepG2 PPRE cis-element reporter, Attagene transcription factor profiling; actives raise or lower the signal
Procedure, shortened: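 Measured endpoint: PPRE-controlled reporter mRNA, detected by RT-PCR and capillary electrophoresis fluorescence, from transiently transfected HepG2 cells 24 h after dosing. Curves fitted in both directions using DMSO baseline.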

[14] = ATG_RORE_CIS: Attagene CIS-FACTORIAL HepG2 Assay for human RAR-related Orphan Receptor Element (RORE) (AID 2282959); details: HepG2 Attagene cis-factorial RORE reporter, mRNA; actives raise or lower the signal
Procedure, shortened: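 Transiently transfected HepG2 reporter cells were treated 24 h. Reporter transcripts were detected by RT-PCR and capillary electrophoresis, with bidirectional fitting against DMSO.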

[15] = ATG_Sox_CIS: Attagene CIS-FACTORIAL HepG2 Assay for human SRY-box transcription factor (SOX) (AID 2282960); details: HepG2 Attagene cis-factorial SOX reporter, mRNA; actives raise or lower the signal
Procedure, shortened: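 Gain- or loss-of-signal endpoint, fitted bidirectionally with DMSO as negative control. Based on reporter mRNA from transfected HepG2 cells harvested 24 h post-treatment and quantified via RT-PCR and capillary electrophoresis.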

[16] = target: Transcription factor Sp1 (Homo sapiens) (UniProt P08047); test: ATG_Sp1_CIS: Attagene CIS-FACTORIAL HepG2 Assay for human Specificity Protein 1 (Sp1) (AID 2282961); details: HepG2 Sp1 cis-reporter transcription, actives raise or lower the signal
Transcription factor Sp1 (Homo sapiens), sequence (P08047 whole entry, looked up, the tested form may be a part): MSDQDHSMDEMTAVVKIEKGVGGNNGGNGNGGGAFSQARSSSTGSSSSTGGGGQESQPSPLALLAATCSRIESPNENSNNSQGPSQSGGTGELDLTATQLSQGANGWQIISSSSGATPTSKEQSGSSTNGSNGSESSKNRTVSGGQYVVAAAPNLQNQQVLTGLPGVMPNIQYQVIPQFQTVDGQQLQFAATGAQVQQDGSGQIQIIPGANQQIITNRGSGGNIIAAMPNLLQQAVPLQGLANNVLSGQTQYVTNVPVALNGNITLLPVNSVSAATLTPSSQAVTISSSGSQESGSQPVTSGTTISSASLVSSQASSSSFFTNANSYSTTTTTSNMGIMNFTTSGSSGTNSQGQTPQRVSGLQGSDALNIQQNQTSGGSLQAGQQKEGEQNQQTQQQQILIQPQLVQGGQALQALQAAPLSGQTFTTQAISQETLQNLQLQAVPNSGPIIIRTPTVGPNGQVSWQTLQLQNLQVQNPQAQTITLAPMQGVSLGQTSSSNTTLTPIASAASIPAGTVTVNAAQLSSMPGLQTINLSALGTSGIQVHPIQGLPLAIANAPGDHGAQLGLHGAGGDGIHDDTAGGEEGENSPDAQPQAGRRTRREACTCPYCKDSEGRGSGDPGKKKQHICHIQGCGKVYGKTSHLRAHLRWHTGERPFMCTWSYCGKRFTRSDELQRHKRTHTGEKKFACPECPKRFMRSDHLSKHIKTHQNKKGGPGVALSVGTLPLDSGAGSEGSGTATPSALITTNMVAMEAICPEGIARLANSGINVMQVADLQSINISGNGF
Procedure, shortened: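 Endpoint reflects endogenous Sp1 transcriptional activity, not an exogenous fusion protein: HepG2 cells with transfected cis-regulated reporters, 24 h dosing, RT-PCR/capillary electrophoresis mRNA read-out, DMSO-normalised bidirectional fit.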

[17] = target: Signal transducer and activator of transcription 3 (Homo sapiens) (UniProt P40763); test: ATG_STAT3_CIS: Attagene CIS-FACTORIAL HepG2 Assay for human Signal Transducer and Activator of Transcription 3 (STAT3) (AID 2282963); details: HepG2, Attagene cis-factorial STAT3 reporter transcription; actives raise or lower the signal
Signal transducer and activator of transcription 3 (Homo sapiens), sequence (P40763 whole entry, looked up): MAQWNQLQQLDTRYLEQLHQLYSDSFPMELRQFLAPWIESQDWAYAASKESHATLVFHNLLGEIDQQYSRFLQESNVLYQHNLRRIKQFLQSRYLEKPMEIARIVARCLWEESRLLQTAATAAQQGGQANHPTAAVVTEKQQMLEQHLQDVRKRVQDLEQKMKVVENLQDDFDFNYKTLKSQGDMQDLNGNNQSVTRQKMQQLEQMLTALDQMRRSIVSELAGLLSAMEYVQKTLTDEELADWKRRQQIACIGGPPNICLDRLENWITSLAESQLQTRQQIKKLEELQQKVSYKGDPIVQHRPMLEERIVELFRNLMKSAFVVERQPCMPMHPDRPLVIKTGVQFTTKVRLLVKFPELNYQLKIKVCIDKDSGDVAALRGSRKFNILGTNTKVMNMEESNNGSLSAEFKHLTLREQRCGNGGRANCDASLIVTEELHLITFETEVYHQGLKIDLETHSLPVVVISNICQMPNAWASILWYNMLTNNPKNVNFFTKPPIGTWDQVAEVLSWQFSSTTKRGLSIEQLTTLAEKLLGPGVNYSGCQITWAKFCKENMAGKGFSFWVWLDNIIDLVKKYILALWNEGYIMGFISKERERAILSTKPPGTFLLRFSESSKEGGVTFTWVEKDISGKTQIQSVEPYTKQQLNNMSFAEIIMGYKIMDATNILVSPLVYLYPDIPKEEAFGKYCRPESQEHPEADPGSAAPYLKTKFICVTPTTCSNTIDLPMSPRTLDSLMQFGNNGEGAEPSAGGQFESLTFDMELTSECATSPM
Procedure, shortened: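 Cis-factorial format: endogenous transcription factors in HepG2 drive transfected reporter units. After 24 h treatment, reporter RNA was reverse-transcribed, amplified, FAM-labelled and HpaI-digested before CE analysis; activity scored in both directions against DMSO.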

[18] = ATG_TA_CIS: Attagene CIS-FACTORIAL HepG2 Assay for human TA Basal Promoter (AID 2282964); details: HepG2 Attagene CIS-factorial TA basal promoter reporter; actives raise or lower the signal
Procedure, shortened: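 Transient MRTU transfection of HepG2 preceded 24 h compound exposure. Reporter mRNA levels were then read by RT-PCR with capillary electrophoresis, and this background-control endpoint was fitted bidirectionally to DMSO.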

[19] = ATG_TCF_b_cat_CIS: Attagene CIS-FACTORIAL HepG2 Assay for human T-Cell-Factor with beta-catenin (TCF/b-cat) (AID 2282965); details: HepG2 TCF/beta-catenin cis-reporter transcription, actives raise or lower the signal
Procedure, shortened: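 Endogenous transcription factor activity is captured through cis-promoter reporter constructs transiently introduced into human HepG2 liver cells. Induced reporter mRNA is measured after 24 h and fitted bidirectionally relative to DMSO.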

[20] = ATG_SREBP_CIS: Attagene CIS-FACTORIAL HepG2 Assay for human Sterol Regulatory Element Binding (SREBP) (AID 2282962); details: HepG2 Attagene cis-factorial SREBP reporter, mRNA; actives raise or lower the signal
Procedure, shortened: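 Readout: fluorescent reporter-transcript peaks resolved by capillary electrophoresis after RT-PCR. Cells were human HepG2 carrying transfected cis-promoter reporter constructs, dosed for 24 h. Gain or loss of signal was fitted against DMSO controls.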

Measured: AC50

O=Cc1ccc(Cl)c([N+](=O)[O-])c1
active: [1] 63.7 µM | [3] 149 µM | [6] 139 µM | [7] 134 µM | [8] 142 µM | [9] 142 µM | [11] 91.2 µM | [12] 67.5 µM | [15] 109 µM | [16] 146 µM | [19] 65.1 µM
inactive: [2] | [4] | [5] | [10] | [13] | [14] | [17] | [18]

CCCC(=O)c1cc(O)c(O)cc1O
not listed: [14]
inactive: all other assays above

BrC1CCC(Br)C(Br)CCC(Br)C(Br)CCC1Br (stereo not given)
active: [3] 87 µM | [7] 87 µM | [9] 49.2 µM | [11] 20.5 µM | [12] 0.95 µM | [16] 87 µM | [20] 53.7 µM
inactive: all other assays above

CC(=O)OCC=Cc1ccccc1
active: [12] 32.1 µM
inactive: all other assays above

Nc1cc(N)cc(C(=O)O)c1
not listed: [10] | [14]
inactive: all other assays above

O=Cc1ccc(F)cc1
not listed: [10]
inactive: all other assays above

COc1ccc(OC)c(OC)c1
not listed: [12] | [13]
inactive: all other assays above

O=S(=O)(O)c1ccc(O)c2ncccc12
not listed: [13] | [14]
inactive: all other assays above

NCCOCCO
active: [6] 30.2 µM
not listed: [10] | [13] | [14]
inactive: all other assays above

CC(=O)OCc1ccc2c(c1)OCO2
not listed: [12] | [13]
inactive: all other assays above

COC(=O)c1ccc(C)cc1
active: [12] 11.1 µM
not listed: [13] | [17]
inactive: all other assays above

O=C(O)CCCCCCCCCCC(=O)O
not listed: [13]
inactive: all other assays above

c1cc(C(c2ccc(OCC3CO3)cc2)c2ccc(OCC3CO3)cc2)ccc1OCC1CO1 (stereo not given)
active: [3] 14.7 µM | [6] 56.4 µM | [7] 25.3 µM | [8] 12.5 µM | [9] 13.4 µM | [11] 9.85 µM | [13] 100 µM | [15] 9.7 µM | [16] 100 µM | [20] 26.3 µM | [17] 66.3 µM | [18] 19.8 µM | [19] 8.93 µM
inactive: [1] | [2] | [4] | [5] | [12] | [14]

CC1=CC(=O)NS(=O)(=O)O1
active: [12] 55.8 µM
not listed: [7] | [19]
inactive: all other assays above
